From PubChem BioAssay (EPA / NIEHS)
Records with an inconclusive call do not appear. Calls of active or inactive are those of the source. Rule for the calls: active = hit-call score of the fitted dose curve at least 0.9, where 1 is the maximum; inconclusive = response in the unintended direction; inactive = score below 0.9.

biological target: Oxysterols receptor LXR-alpha (Homo sapiens) (UniProt Q13133); experiment: ATG_LXRa_TRANS: Attagene TRANS-FACTORIAL HepG2 Assay for human Liver X Receptor alpha (LXRa) (AID 2282980); settings: HepG2 Attagene TRANS reporter, LXRa transactivation
Description: ATG_TRANS is a cell-based, multiplexed-readout assay that uses HepG2, a human liver cell line, with measurements taken at 24 hours after chemical dosing in a 24-well plate.ATG_LXRa_TRANS is one of 30 assay component(s) measured or calculated from the ATG_TRANS assay. It is designed to make measurements of mRNA induction, a form of inducible reporter, as detected with fluorescence intensity signals by Reverse transcription polymerase chain reaction (RT-PCR) and Capillary electrophoresis technology.Data from the assay component ATG_LXRa_TRANS was analyzed into 1 assay endpoint. This assay endpoint, ATG_LXRa_TRANS, was analyzed in the positive analysis fitting direction relative to DMSO as the negative control and baseline of activity. Using a type of inducible reporter, measures of mRNA for gain-of-signal activity can be used to understand the reporter gene at the transcription factor-level as they relate to the gene NR1H3. Furthermore, this assay endpoint can be referred to as a primary readout, because this assay has produced multiple assay endpoints where this one serves a reporter gene function. To generalize the intended target to other relatable targets, this assay endpoint is annotated to the nuclear receptor intended target family, where the subfamily is non-steroidal.
Human liver HepG2 cells are transiently transfected with multiple reporter transcription units (MRTUs) in 6-well plates using FuGene 6 reagent (Roche; 3 ml FuGene/1 mg DNA). The MRTU constructs are regulated by a cis-regulating element (promoter). […] A major difference between the CIS and TRANS system is that in CIS activities of endogenous TFs are measured, whereas the TRANS assay evaluates changes in activities of exogenous, chimeric NR-Gal4 proteins. […] At the end of 24 hour incubation, total RNA was isolated using TriZol reagent (Invitrogen). The isolated RNA is then reverse-transcribed using oligo(dT) primer and Mo-MLV reverse transcriptase (Invitrogen) with DNAse I (Ambion) treatment for 30 min. The one-tenth of the produced cDNA was amplified by PCR using Taq DNA polymerase (Invitrogen) and two reporter sequence-specific primers. The PCR products were fluorescently labeled by primer extension with 6-arboxyfluorescein (6-FAM) 5'-labeled reporter sequence-specific primer (2 min at 95 C, 20 s at 68 C and 10 min at 72 C) and these products were digested with 5U of HpaI (New England Biolabs) for 2h at 37 C. The fragments were purified using Qiaquick PCR columns (Qiagen), analyzed on an ABI 3130xL genetic analyzer (Applied Biosystems) with peak positions identified by using a set of X-rhodamine (ROX)-labeled MapMarker1000 molecular weight standards (BioVentures). The raw capillary electrophoresis data was processed using Attagraph software (Attagene).

Sequence of Oxysterols receptor LXR-alpha (Homo sapiens) (Q13133 whole entry, looked up): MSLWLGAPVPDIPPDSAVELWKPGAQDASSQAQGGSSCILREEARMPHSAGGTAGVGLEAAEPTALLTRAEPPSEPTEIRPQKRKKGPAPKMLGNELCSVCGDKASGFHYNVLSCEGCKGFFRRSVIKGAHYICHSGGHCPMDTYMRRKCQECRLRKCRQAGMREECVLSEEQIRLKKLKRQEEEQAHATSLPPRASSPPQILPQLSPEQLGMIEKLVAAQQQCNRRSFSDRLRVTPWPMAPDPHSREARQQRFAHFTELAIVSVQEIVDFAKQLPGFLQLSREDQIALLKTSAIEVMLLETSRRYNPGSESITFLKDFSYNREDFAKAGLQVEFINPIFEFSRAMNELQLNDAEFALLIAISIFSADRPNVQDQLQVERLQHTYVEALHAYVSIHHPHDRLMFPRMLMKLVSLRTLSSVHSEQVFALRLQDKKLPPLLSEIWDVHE

Row | Structure (SMILES) | outcome | AC50
1 | COC(=O)c1ccc2cc(C(=O)OC)ccc2c1 | inactive | 
2 | CC(C)COC(=O)C=Cc1ccccc1 | inactive | 
3 | O=S(=O)(O)c1ccccc1C=Cc1ccc(-c2ccc(C=Cc3ccccc3S(=O)(=O)O)cc2)cc1 | inactive | 
4 | CCCOC(=O)CCCCC(=O)OCCC | inactive | 
5 | CC(C)(C)c1ccc(N)cc1 | inactive | 
6 | COc1ccc(C(Cl)=C(c2ccc(OC)cc2)c2ccc(OC)cc2)cc1 | inactive | 
7 | CC(=O)OC1C2(C)CCC(C2)C1(C)C (stereo not given) | inactive | 
8 | O=S(=O)(O)c1cc(S(=O)(=O)O)c2ccc3c(S(=O)(=O)O)cc(S(=O)(=O)O)c4ccc1c2c43 | inactive | 
9 | O=C(c1ccccc1)c1ccc(O)c(O)c1O | inactive | 
10 | CCO[Si](CCCN=C=O)(OCC)OCC | inactive | 
11 | N[C@H]1C(O)O[C@H](CO)[C@H](O)[C@@H]1O (stereo not given in full) | inactive | 
12 | CC/C=C\C/C=C\C/C=C\CCCCCCCC(=O)O | inactive | 
13 | CCCCCCCC[N+](C)(CCCCCCCC)CCCCCCCC | inactive | 
14 | O=C(Nc1ccccc1)c1ccccc1O | inactive | 
15 | COCC(C)N (stereo not given) | inactive | 
16 | C[C@]12CCC(=O)C=C1CC[C@@H]1[C@@H]2C(=O)C[C@@]2(C)[C@H]1CC[C@]2(O)C(=O)CO | inactive | 
17 | O=C1C=CC(=O)O1 | inactive | 
18 | CC1(C)O[C@@H]2C[C@H]3[C@@H]4C[C@H](F)C5=CC(=O)C=C[C@]5(C)[C@@]4(F)[C@@H](O)C[C@]3(C)[C@]2(C(=O)CO)O1 | inactive | 
19 | CC(=O)OCC(C)OC(C)=O (stereo not given) | inactive | 
20 | CC(=O)OCc1ccco1 | inactive | 

Row | Structure (SMILES) | outcome | AC50
21 | NC(=O)NNC(N)=O | inactive | 
22 | CC(C)(C)c1ccc(-c2ccc(C(C)(C)C)cc2)cc1 | inactive | 
23 | CO[Si](OC)(OC)c1ccccc1 | inactive | 
24 | CCC(C)OC(=O)c1ccc(O)cc1 (stereo not given) | inactive | 
25 | C[Si](C)(C)O[Si](O)(O)O | inactive | 
26 | Cc1ccccc1C | inactive | 
27 | O=c1n(CCO)c(=O)n(CCO)c(=O)n1CCO | inactive | 
28 | CCN(CCC#N)c1ccc(N=Nc2c(Cl)cc([N+](=O)[O-])cc2Cl)cc1 | inactive | 
29 | CC(C)c1ccc(C#N)cc1 | inactive | 
30 | C=CCOCC(O)CCl (stereo not given) | inactive | 
31 | CC(C)C1=CC2=CC[C@@H]3[C@](C)(CCC[C@@]3(C)C(=O)O)[C@H]2CC1 |  | 26.8 µM (active)
32 | O=c1cc(-c2ccccc2)oc2ccccc12 | inactive | 
33 | CC(C)(C)C1CCCCC1=O (stereo not given) | inactive | 
34 | COCCCOCCCOC | inactive | 
35 | OCCc1ccncc1 | inactive | 
36 | CC(=O)[C@@]1(O)CC[C@H]2[C@@H]3C[C@H](C)C4=CC(=O)C=C[C@]4(C)[C@@]3(F)[C@@H](O)C[C@@]21C | inactive | 
37 | CCCCCCCCCCCCCCCC[N+](C)(C)CC | inactive | 
38 | CCc1ccc2c(c1)C(=O)c1ccccc1C2=O | inactive | 
39 | O=[N+]([O-])C1(Br)COCOC1 | inactive | 
40 | C=CC(=O)NC(C)(C)CS(=O)(=O)O | inactive | 
